# Only some compounds are listed: those with a hit (about 21% of all), similar ones and a draw of the others.
# Shiga toxin inh = A qHTS for Small Molecule Inhibitors of Shiga Toxin; inhibition, % at 38.7 µM; AID 2315, 2010; 290,000 compounds, 9.2% hits; Vero cells, Shiga toxin protein synthesis inhibition reporter; in the data active = inhibition mostly above about 28%, no sharp cut-off; inactive = mostly below about 43%; note: 0% is about no effect
# Pf growth 48h = Primary qHTS for delayed death inhibitors of the malarial parasite plastid, 48 hour incubation; P. falciparum luciferase growth in erythrocytes, 48 h; Potency, µM (highest dose often 28.7 µM), for inactives: top-dose activity change, negative = inhibition, usual class: inhibitors; 310,000 compounds, 5.9% hits; note: potency is the fitted concentration of half-maximal effect; % is set by controls: 0 for no effect and ±100 for the full control effect
#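 Luciferase-expressing P. falciparum in infected erythrocytes (2% hematocrit, 0.1% parasitemia final) in RPMI 1640/0.5% Albumax were exposed to compound for 48 hours at 37 C, 5% CO2; growth read as luminescence.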
# Pf growth 96h = Primary qHTS for delayed death inhibitors of the malarial parasite plastid, 96 hour incubation | 320,000 compounds, 6.9% hits | Potency, µM (doses to about 28.7 µM), inactives show at the highest dose activity change, negative = inhibition, usual class: inhibitors | P. falciparum luciferase reporter growth, 96 h; note: potency is the fitted concentration of half-maximal effect; % is set by controls: 0 for no effect and ±100 for the full control effect
#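 Compounds incubated with erythrocytes infected by luciferase-expressing P. falciparum (2% hematocrit, 0.05% parasitemia final) for 96 hours, 37 C in 5% CO2. Growth inhibition scored as decreased luciferase luminescence.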
# Cycloheximide cs = Cycloheximide Counterscreen for Small Molecule Inhibitors of Shiga Toxin | cell reporter, cycloheximide protein synthesis inhibition counterscreen | max response, % | 300,000 compounds, 12% hits | AID 2314, 2010; in the data active = max response mostly above about 13%, no sharp cut-off; inactive = mostly below about 14%; note: read at 38.3 µM for the half of the compounds with a filed dose; 0% is about no effect
# NS1 function inh = qHTS Assay for Inhibitors of Influenza NS1 Protein Function | Potency, µM (titrated, usually from 46.1 µM), without a hit: at the highest dose activity, positive = more growth | 270,000 compounds, 0.4% hits; calls by dose curve; note: potency is the fitted concentration of half-maximal effect; actives are rising curves; nearly all actives have a fitted effect of over 50% in size
#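 Growth recovery, yeast-based: influenza A NS1 expressed in S. cerevisiae causes slow growth, and suppressors are detected by OD600. The parent strain without NS1 is used as positive control.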
# An asterisk follows results filed as active; i = inactive; ? = inconclusive; · = not tested or not shown; [ ] = another dose, or the depositor's remark. Unless noted, calls come from the whole dose curve; as a rule, active = well fitted inhibition curve with a large enough effect; inconclusive = small, poorly fitted or top-dose-only effect, or another doubt; inactive = no such curve, though single readings can be large or run the other way.
SMILES,Shiga toxin inh,Pf growth 48h,Pf growth 96h,Cycloheximide cs,NS1 function inh
C/C(=N\NC(=O)c1c(Cl)cnn1C)c1cccc(NC(=O)c2ccc(C)cc2)c1,109*,29%,1%,21*,-13%
CCOC(=O)Cn1c(=O)oc2cc(S(=O)(=O)NC(C)c3ccccc3)ccc21 (configuration not stated),-8,·,8.3µM*,-3,3%
CCOC(=O)c1c(NC(=O)CC2SC(N)=NC2=O)sc2c1CCC(C)C2 (configuration not stated),7,?,44%,-2,27%
CC1CCCCN1CCNS(=O)(=O)c1ccc2c(c1)oc(=O)n2C (configuration not stated),-11,23%,?,1,-4%
COc1ccc(C[C@@H]2CN3C(=NC[C@@H]3C)N2CCNC(=O)c2ccc(C)c(Br)c2)cc1,-13,?,13µM*,-1,2%
CCOC(=O)Cn1c(=O)oc2cc(S(=O)(=O)NCCC(C)C)ccc21,-10,·,?,-3,-11%
CCO[C@@H]1OC(C(=O)N2CCN(Cc3ccccc3)CC2)=C[C@H](c2ccc(C(F)(F)F)cc2)[C@H]1CCCO,-16,?,15µM*,6,-5%
CC(C)(C)c1ccc(Oc2ncccc2NC(=O)c2cccs2)cc1,16,-16%,-16%,-2,-12%
CCn1c(=NC(=O)C2COc3ccccc3O2)sc2c(C)ccc(OC)c21 (configuration not stated),-11,?,?,7,-3%
c1ccc(-c2ccc(OCCN3CCCC3)cc2)cc1,52*,·,·,32*,·
O=C(Cc1ccccc1)N/N=C/c1cc2c(cc1Cl)OCO2,85*,52%,81%,35*,-1%
COc1ccccc1C(=O)NCCc1nc2ccccc2n1C,-3,1%,?,8,-8%
CCOC(=O)C1C(c2ccc([N+](=O)[O-])cc2)C2C(=O)NN=C2CC1(C)O (configuration not stated),5,14%,12%,2,5%
Cc1c(NC(=O)Cn2cnc3c(=O)n(C)c(=O)n(C)c32)cccc1-c1nc2ccccc2o1,·,·,·,·,23%
O=C(CC1C(=O)NCCN1Cc1cccc(F)c1)NCCCOc1cccnc1 (configuration not stated),-14,9%,?,1,2%
Clc1ccccc1OCc1nc(-c2ccncc2)no1,86*,143%,?,49*,-67%
Cc1csc(NC(=O)C2CCN(S(=O)(=O)c3cccs3)CC2)n1,-8,-2%,55%,8,·
Fc1ccc(-c2nc3ccccn3c2NCc2ccc3c(c2)OCO3)cc1,5,8.3µM*,-1%,15,·
Cc1ccc(C(=O)CSc2cnc3ccccc3n2)cc1C,70*,295%,305%,63*,10%
COc1ccc(-n2c(SCC(=O)Nc3cc(C)on3)nc3c(c2=O)SCC3)cc1,-1,?,?,-2,-41%
Cn1c(CC(=O)Nc2ccccc2F)nnc1SCC(=O)Nc1nccs1,-2,21%,1%,-2,3%
Cc1nn(C)c(C(=O)N/N=C/c2ccc(Br)cc2)c1Cl,-1,26%,25%,-3,6%
Cc1c(Br)c([N+](=O)[O-])nn1CC(=O)NC1CCCCCC1,-4,-12%,1.5µM*,8,12%
CCCCCCCn1c(=N)n(CC(=O)c2ccco2)c2ccccc21,-3,·,12µM*,-3,-1%
COc1ccccc1C(O)(C(=O)NN(C)c1ccccc1)c1ccccc1OC,-5,-5%,9%,11,13%
SMILES,Shiga toxin inh,Pf growth 48h,Pf growth 96h,Cycloheximide cs,NS1 function inh
O=C(OCc1ccc(Cl)c(Cl)c1)c1ccccn1,20,·,-28%,13,-78%
CCCCCCCCCCCC(=O)NC(C(=O)O)C(O)c1ccccc1 (configuration not stated),-6,25%,3%,6,6%
COc1ccc(C2(C)NC(=O)N(CC(=O)NCc3ccccc3)C2=O)cc1OC (configuration not stated),-5,-3%,7%,-3,2%
O=C(Cc1ccccc1)N/N=C/c1ccc[nH]1,28,-15%,-4%,-1,-2%
CN(C)c1cccc(C(=O)OCC(=O)Nc2ccccc2Cl)c1,42*,14%,-7%,22,·
CC1CCc2c(sc3nc(CN4CCN(S(=O)(=O)c5ccccc5[N+](=O)[O-])CC4)[nH]c(=O)c23)C1 (configuration not stated),-7,-20%,?,-5,12%
O=C(Nc1ccc(F)cc1)c1cccnc1,-8,32%,125%,-4,-8%
Cc1ccc(C(=O)COC(=O)CCc2nc3ccccc3[nH]c2=O)cc1C,-14,11%,2.6µM*,-4,1%
Cc1cccc(-c2nc(N)nc(N)n2)c1,48,88%,120%,34*,-3%
ClC(/C=N/n1cnnc1)=C/c1ccccc1,6,12µM*,12µM*,1,-8%
COP(=O)(OC)C(NC(=O)/C=C/c1ccccc1)C(Cl)(Cl)Cl (configuration not stated),55*,45%,44%,21,·
CC(=O)N1c2ccc(C)cc2C(c2ccccc2)CC1C (configuration not stated),-4,7.4µM*,?,2,-25%
Cc1ccc(C)c(NC(=O)c2ccccn2)c1,47*,128%,·,32*,-14%
Cc1ccc(SCCNC(=O)c2ccc(C)c([N+](=O)[O-])c2)cc1,6,-17%,-21%,-4,-41%
COc1ccc(C(=O)N=C2SC3CS(=O)(=O)CC3N2c2ccc(C(C)=O)cc2)cc1 (configuration not stated),2,5%,17%,-2,7%
O=C(Nc1ccccc1)Oc1ccc[nH]c1=O,16,16%,42%,21*,-3%
CCOC(=O)c1c(C)oc2c1c(C=NC1CCS(=O)(=O)C1)c(O)c1ccccc12 (configuration not stated),-2,?,-20%,2,-1%
COc1cc2c(cc1O)CC[n+]1cc3c(OC)c(OC)ccc3cc1-2,-7,0.41µM*,0.12µM*,-3,-4%
C=CCN1CN(S(=O)(=O)c2cccc(Cl)c2)c2nc3ccccc3nc21,16,?,?,20*,-17%
Cc1ccc(/C=N/NC(=O)c2ccncc2)cc1,47,0%,-103%,22*,?
Cc1ccc(NC(=O)C2(S(=O)(=O)c3ccc(Cl)cc3)CC2)c(Br)c1,6,?,?,-2,6%
CCOC(=O)CNC(=O)c1cc(-c2ccccn2)nc2c(C)c(Cl)ccc12,-6,7%,20%,-4,3%

# Screening data (PubChem BioAssay)
